The supplement of paper PMC10849652
Of roughly 8,800 targets only a part is listed; those with a hit were picked by preference. About 0.5% of all pairs of compound and target were hits.

Legend:
Assay in all cases: log2 fold change, soluble protein after heating vs DMSO (PISA); higher = thermal stabilisation; K562 lysate, 10 uM; active = over 0.2 and 3.5 SD of the protein, either way, in both replicates (recomputed)
[1] = compound: NCC(=O)Nc1ccc(-n2nc(C(F)(F)F)cc2-c2ccc3c(ccc4ccccc43)c2)cc1
In short: (§1)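 K562 pellets were dounce-homogenised in PBS pH 7.4 containing 1 mM MgCl2, and the crude extract, at 1 mg/mL protein, was exposed to 10 μM compound for 30 min. Aliquots were heated for 3 min across 48°C-58°C, pooled, brought to 0.5% NP-40 at 4°C and spun at 21,000xg for 90 min, with the supernatant taken as soluble protein. TMTpro 16plex LC-MS/MS with equalised channel sums quantified that protein. Values are log-two fold changes in thermal stability relative to solvent controls, taken from duplicates.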

vorinostat = compound: O=C(CCCCCCC(=O)Nc1ccccc1)NO [vorinostat]
In short: as §1

silmitasertib = compound: O=C(O)c1ccc2c(c1)nc(Nc1cccc(Cl)c1)c1ccncc12 [silmitasertib]
In short: as §1

[2] = compound: O=C1NC(=O)C(c2cnc3ccccn23)=C1c1cn2c3c(cc(F)cc13)CN(C(=O)N1CCCCC1)CC2
In short: as §1

entospletinib = compound: c1cn2cc(-c3ccc4cn[nH]c4c3)nc(Nc3ccc(N4CCOCC4)cc3)c2n1 [entospletinib]
In short: as §1

Measured: log2 fold change

DMAC2L (UniProt Q99766)
inactive: [1] -0.023 | vorinostat -0.174 | silmitasertib 0.037 | [2] -0.038 | entospletinib 0.022

CNIH4 (UniProt Q9P003)
Chain of UniProt Q9P003 (Q9P003 whole entry, looked up): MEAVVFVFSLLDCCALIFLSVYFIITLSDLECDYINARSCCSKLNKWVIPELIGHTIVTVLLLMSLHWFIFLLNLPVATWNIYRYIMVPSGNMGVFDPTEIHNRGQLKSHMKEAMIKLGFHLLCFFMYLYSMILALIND
inactive: [1] 0.09 | vorinostat 0.08 | silmitasertib 0.055 | [2] 0.114 | entospletinib 0.038

DENND1B (UniProt Q6P3S1)
active: vorinostat -1.3
inactive: [1] -0.063 | silmitasertib 0.28 | [2] -0.076

CLASP1 isoform 4 (UniProt Q7Z460)
inactive: [1] -0.214 | vorinostat 0.167 | silmitasertib 0.06

DNM2 (UniProt P50570)
inactive: [1] 0.011 | silmitasertib 0.061 | [2] -0.021 | entospletinib 0.014
active: vorinostat -0.27

DAPK1 isoform 3 (UniProt P53355)
Chain of UniProt P53355 (P53355 whole entry, looked up): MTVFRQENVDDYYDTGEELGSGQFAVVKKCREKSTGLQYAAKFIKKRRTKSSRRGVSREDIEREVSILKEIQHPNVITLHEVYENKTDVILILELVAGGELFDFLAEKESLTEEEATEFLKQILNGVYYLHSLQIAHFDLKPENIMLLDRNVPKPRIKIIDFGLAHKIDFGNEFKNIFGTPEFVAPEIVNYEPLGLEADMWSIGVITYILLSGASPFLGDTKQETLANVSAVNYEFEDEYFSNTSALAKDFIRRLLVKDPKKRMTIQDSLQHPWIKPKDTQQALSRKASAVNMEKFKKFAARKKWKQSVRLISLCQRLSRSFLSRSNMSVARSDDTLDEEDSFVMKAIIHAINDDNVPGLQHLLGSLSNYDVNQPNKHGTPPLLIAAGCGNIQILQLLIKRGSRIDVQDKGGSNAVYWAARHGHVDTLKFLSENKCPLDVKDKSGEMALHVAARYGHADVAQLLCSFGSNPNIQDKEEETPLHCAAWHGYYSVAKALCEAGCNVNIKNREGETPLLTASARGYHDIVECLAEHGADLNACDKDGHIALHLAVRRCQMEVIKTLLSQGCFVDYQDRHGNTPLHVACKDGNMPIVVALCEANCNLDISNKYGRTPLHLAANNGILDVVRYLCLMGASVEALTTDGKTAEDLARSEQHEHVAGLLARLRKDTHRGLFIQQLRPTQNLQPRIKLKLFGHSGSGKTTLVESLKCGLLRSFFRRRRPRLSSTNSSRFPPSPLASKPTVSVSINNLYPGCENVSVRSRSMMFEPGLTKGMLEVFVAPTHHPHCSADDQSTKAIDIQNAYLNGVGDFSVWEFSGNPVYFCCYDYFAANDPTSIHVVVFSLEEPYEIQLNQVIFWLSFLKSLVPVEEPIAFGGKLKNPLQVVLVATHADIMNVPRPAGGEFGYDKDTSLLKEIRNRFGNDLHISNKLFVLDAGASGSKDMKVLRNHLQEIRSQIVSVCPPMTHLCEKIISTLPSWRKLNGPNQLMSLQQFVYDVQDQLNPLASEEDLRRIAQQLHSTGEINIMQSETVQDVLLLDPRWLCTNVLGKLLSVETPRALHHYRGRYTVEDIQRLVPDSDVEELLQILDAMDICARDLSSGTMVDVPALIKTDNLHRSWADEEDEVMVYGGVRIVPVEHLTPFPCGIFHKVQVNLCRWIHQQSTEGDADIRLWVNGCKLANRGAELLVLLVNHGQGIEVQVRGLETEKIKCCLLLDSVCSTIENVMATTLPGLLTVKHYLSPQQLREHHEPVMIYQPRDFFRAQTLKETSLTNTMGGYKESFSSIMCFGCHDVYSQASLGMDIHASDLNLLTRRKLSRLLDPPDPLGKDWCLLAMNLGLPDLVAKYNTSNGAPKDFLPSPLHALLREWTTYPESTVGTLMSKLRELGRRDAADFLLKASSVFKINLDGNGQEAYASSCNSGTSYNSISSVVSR
active: silmitasertib 0.833
inactive: [1] 0.09 | vorinostat -0.477 | [2] 0.004

CPT1A (UniProt P50416)
inactive: [1] -0.033 | silmitasertib -0.001 | [2] -0.002 | entospletinib -0.06
active: vorinostat 0.406

CSTF2 (UniProt P33240)
inactive: [1] 0.001 | vorinostat 0.046 | silmitasertib 0.007 | [2] 0.013 | entospletinib -0.045

COQ9 (UniProt O75208)
inactive: [1] 0.005 | vorinostat 0.084 | silmitasertib 0.002 | [2] 0.031 | entospletinib -0.012

CKAP2 (UniProt Q8WWK9)
active: [1] 0.434
inactive: vorinostat 0.011 | silmitasertib -0.013 | [2] -0.044 | entospletinib 0.033

CUX1 isoform 2 (UniProt Q13948)
inactive: [1] -0.102 | vorinostat 0.101 | silmitasertib 0.086 | [2] 0.676 | entospletinib -0.077

CMPK2 (UniProt Q5EBM0)
inactive: [1] -0.002 | silmitasertib 0.005 | [2] 0.064 | entospletinib 0
active: vorinostat -0.323

DENND4A isoform 2 (UniProt Q7Z401)
inactive: [1] 0.046 | silmitasertib 0.043 | [2] -0.02 | entospletinib -0.013
active: vorinostat -0.379

DGCR8 (UniProt Q8WYQ5)
Chain of UniProt Q8WYQ5 (Q8WYQ5 whole entry, looked up): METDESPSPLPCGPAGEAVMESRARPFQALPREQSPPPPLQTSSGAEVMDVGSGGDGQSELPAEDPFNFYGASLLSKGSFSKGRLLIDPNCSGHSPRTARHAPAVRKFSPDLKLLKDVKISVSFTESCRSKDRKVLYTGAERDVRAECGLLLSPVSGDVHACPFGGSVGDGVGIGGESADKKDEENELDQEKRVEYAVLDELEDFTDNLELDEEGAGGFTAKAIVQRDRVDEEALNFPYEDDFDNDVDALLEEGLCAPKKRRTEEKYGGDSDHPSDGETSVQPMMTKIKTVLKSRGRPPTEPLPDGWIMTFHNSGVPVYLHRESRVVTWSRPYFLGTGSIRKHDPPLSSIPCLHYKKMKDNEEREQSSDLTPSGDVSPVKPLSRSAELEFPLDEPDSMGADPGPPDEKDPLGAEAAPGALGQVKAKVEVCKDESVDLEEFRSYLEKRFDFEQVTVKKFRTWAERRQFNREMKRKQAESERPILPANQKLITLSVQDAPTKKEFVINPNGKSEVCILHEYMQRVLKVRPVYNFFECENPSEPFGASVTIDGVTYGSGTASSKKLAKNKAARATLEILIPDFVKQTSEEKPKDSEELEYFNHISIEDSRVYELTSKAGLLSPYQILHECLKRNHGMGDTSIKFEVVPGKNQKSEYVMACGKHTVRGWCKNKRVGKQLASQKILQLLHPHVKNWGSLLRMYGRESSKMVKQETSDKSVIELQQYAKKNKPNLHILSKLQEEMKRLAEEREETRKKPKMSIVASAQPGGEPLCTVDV
active: vorinostat -0.38
inactive: [1] -0.027 | silmitasertib -0.041 | [2] -0.054 | entospletinib -0.066

CNOT2 (UniProt Q9NZN8)
active: vorinostat -0.207
inactive: [1] 0.044 | silmitasertib 0.015 | [2] -0.009 | entospletinib -0.015

CKS1B (UniProt P61024)
inactive: [1] -0.059 | vorinostat 0.115 | silmitasertib -0.004 | [2] -0.076 | entospletinib -0.021

CMIP (UniProt Q8IY22)
inactive: [1] -0.101 | silmitasertib 0.018 | [2] 0.021 | entospletinib -0.052
active: vorinostat -0.541

CXXC1 isoform 2 (UniProt Q9P0U4)
Chain of UniProt Q9P0U4 (Q9P0U4 whole entry, looked up): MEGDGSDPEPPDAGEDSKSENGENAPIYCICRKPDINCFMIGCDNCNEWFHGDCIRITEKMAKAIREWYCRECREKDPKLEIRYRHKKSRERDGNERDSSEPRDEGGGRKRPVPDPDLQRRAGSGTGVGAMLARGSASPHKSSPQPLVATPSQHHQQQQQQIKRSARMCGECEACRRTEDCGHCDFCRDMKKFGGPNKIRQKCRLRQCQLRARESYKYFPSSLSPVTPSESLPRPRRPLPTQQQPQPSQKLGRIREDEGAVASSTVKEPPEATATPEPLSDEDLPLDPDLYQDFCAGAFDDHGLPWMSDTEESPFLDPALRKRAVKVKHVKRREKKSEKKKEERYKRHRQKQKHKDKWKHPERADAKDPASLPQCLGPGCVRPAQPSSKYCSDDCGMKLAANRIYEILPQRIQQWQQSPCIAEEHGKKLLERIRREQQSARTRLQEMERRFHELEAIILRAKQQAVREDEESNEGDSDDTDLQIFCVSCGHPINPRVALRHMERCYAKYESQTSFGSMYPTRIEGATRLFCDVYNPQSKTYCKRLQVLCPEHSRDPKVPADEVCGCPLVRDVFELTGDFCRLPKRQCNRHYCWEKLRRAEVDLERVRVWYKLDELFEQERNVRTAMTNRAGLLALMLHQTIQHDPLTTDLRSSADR
inactive: [1] -0.008 | vorinostat -0.18 | silmitasertib 0.08 | [2] 0.027 | entospletinib -0.033

CIAO2A (UniProt Q9H5X1)
active: vorinostat 0.368
inactive: [1] 0.021 | silmitasertib -0.016 | [2] -0.037 | entospletinib 0.009

DPY19L3 (UniProt Q6ZPD9)
inactive: [1] -0.085 | vorinostat 0.219 | silmitasertib 0.108 | [2] 0.035 | entospletinib -0.024

CYCS (UniProt P99999)
Chain of UniProt P99999 (P99999 whole entry, looked up): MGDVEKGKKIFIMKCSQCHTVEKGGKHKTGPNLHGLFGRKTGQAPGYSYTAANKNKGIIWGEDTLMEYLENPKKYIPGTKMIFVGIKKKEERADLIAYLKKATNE
inactive: [1] 0.017 | vorinostat 0.114 | silmitasertib -0.004 | [2] 0.033 | entospletinib 0.011

CMTM3 (UniProt Q96MX0)
inactive: [1] 0.05 | silmitasertib -0.004 | [2] -0.03 | entospletinib -0.004
active: vorinostat -0.516

DDA1 (UniProt Q9BW61)
active: vorinostat -0.289
inactive: [1] -0.024 | silmitasertib -0.006 | [2] 0.05 | entospletinib 0.054

CHEK1 (UniProt O14757)
inactive: [1] 0.008 | vorinostat 0.086 | silmitasertib 0.168 | [2] -0.014 | entospletinib 0.009

CLASP1 (UniProt Q7Z460)
active: vorinostat -0.317
inactive: [1] 0.018 | silmitasertib -0.015 | [2] -0.022 | entospletinib 0.029

DARS (UniProt P14868)
active: vorinostat -0.327
inactive: [1] 0.003 | silmitasertib 0.056 | [2] 0.019 | entospletinib 0.035

CLUH (UniProt O75153)
active: vorinostat 0.404
inactive: [1] -0.011 | silmitasertib 0.071 | [2] 0.033 | entospletinib 0.01

DENND6A (UniProt Q8IWF6)
active: vorinostat -0.38
inactive: [1] -0.049 | silmitasertib 0.1 | [2] -0.07 | entospletinib -0.051

CNNM2 (UniProt Q9H8M5)
inactive: [1] 0.001 | vorinostat 0.068 | silmitasertib 0.065 | [2] 0.051 | entospletinib -0.073

DDX54 isoform 2 (UniProt Q8TDD1)
inactive: [1] 0.131 | vorinostat 0.066 | silmitasertib -0.006 | [2] -0.008 | entospletinib -0.009

CLPTM1L (UniProt Q96KA5)
inactive: [1] -0.045 | vorinostat 0.136 | silmitasertib 0.012 | [2] 0.012 | entospletinib -0.039

CUX1 isoform 3 (UniProt P39880)
inactive: [1] 0.008 | vorinostat 0.005 | silmitasertib 0.025 | [2] -0.022 | entospletinib -0.014

CLPB isoform 2 (UniProt Q9H078)
inactive: [1] 0.075 | silmitasertib 0.062 | [2] -0.028 | entospletinib 0.016
active: vorinostat -0.446

CNOT4 isoform 6 (UniProt O95628)
inactive: [1] -0.028 | vorinostat 0.046 | silmitasertib -0.032 | [2] -0.057 | entospletinib -0.011

DNAH10 (UniProt Q8IVF4)
inactive: [1] 0.103 | vorinostat 0.065 | silmitasertib 0 | [2] 0.069 | entospletinib 0.065

CKM (UniProt P06732)
inactive: [1] 0.003 | vorinostat -0.053 | silmitasertib -0.025 | [2] -0.014 | entospletinib -0.026

DHCR7 (UniProt Q9UBM7)
inactive: [1] -0.098 | vorinostat -0.022 | silmitasertib 0.03 | [2] -0.004 | entospletinib 0.078

COG5 isoform 2 (UniProt Q9UP83)
active: vorinostat -0.342
inactive: [1] -0.005 | silmitasertib 0.073 | [2] -0.029 | entospletinib 0.038

CSK (UniProt P41240)
inactive: [1] -0.008 | vorinostat -0.262 | silmitasertib -0.006 | [2] -0.021 | entospletinib 0.195

COG7 (UniProt P83436)
active: vorinostat -0.287
inactive: [1] -0.013 | silmitasertib 0.06 | [2] 0.034 | entospletinib 0.033

DNAJC1 (UniProt Q96KC8)
inactive: [1] 0.003 | vorinostat 0.017 | silmitasertib 0.025 | [2] -0.007 | entospletinib -0.032

DDX39A (UniProt O00148)
inactive: [1] 0.017 | silmitasertib 0.017 | [2] 0.036 | entospletinib -0.033
active: vorinostat -0.383

COX7B (UniProt P24311)
inactive: [1] -0.043 | vorinostat 0.081 | silmitasertib 0 | [2] 0 | entospletinib 0.104

CORO7 (UniProt P57737)
Chain of UniProt P57737 (P57737 whole entry, looked up): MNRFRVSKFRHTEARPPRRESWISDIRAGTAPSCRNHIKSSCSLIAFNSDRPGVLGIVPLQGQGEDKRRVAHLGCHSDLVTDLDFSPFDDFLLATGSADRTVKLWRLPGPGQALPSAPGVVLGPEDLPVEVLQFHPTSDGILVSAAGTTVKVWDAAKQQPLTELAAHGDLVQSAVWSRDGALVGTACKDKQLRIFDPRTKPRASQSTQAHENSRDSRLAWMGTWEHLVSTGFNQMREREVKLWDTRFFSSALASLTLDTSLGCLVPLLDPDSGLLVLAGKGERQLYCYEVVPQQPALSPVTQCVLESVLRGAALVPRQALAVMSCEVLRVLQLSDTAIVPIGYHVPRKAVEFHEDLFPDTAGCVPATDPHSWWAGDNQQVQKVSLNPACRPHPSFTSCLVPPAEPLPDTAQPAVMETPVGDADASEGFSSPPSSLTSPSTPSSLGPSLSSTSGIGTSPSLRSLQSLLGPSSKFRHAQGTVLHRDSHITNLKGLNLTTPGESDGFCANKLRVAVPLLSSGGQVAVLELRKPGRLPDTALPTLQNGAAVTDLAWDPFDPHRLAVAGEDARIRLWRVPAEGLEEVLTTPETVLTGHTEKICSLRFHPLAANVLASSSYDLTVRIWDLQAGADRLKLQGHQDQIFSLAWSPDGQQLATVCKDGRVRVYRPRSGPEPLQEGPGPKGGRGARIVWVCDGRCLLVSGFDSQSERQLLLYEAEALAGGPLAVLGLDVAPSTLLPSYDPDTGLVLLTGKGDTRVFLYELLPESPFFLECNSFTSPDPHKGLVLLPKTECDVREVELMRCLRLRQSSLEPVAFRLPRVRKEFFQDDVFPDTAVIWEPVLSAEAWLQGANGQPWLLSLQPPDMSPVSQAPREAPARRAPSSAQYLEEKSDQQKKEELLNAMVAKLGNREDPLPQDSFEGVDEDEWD
inactive: [1] -0.053 | vorinostat -0.019 | silmitasertib -0.017 | [2] 0.019 | entospletinib -0.045

CNDP2 (UniProt Q96KP4)
inactive: [1] 0.023 | vorinostat 0.133 | silmitasertib -0.025 | [2] -0.008 | entospletinib 0.01

COX20 isoform 2 (UniProt Q5RI15)
inactive: [1] -0.016 | vorinostat -0.079 | silmitasertib 0.011 | [2] -0.037 | entospletinib 0.026

CYP24A1 (UniProt Q07973)
inactive: [1] 0.187 | vorinostat 0.119 | silmitasertib 0.019 | [2] 0.081 | entospletinib 0.002

DIAPH3 (UniProt Q9NSV4)
active: vorinostat -0.584
inactive: [1] -0.047 | silmitasertib 0.067 | [2] -0.006 | entospletinib -0.017

CHUK (UniProt O15111)
inactive: [1] -0.016 | silmitasertib 0.103 | [2] 0.054 | entospletinib 0.012
active: vorinostat -0.492

DERA (UniProt Q9Y315)
inactive: [1] -0.015 | vorinostat 0.063 | silmitasertib -0.003 | [2] 0.018 | entospletinib 0

CSNK1E (UniProt P49674)
Chain of UniProt P49674 (P49674 whole entry, looked up): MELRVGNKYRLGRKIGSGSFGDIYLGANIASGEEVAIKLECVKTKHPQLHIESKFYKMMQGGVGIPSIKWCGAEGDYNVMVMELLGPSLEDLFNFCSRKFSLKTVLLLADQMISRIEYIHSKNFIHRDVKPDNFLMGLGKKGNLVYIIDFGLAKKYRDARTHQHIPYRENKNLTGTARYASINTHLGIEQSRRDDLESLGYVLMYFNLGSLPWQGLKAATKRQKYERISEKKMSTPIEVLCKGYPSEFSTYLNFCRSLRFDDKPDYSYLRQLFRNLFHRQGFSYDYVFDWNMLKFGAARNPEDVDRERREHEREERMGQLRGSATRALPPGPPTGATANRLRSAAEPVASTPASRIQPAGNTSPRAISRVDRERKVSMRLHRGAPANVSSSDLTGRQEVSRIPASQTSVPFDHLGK
active: vorinostat -0.419
inactive: [1] 0.016 | silmitasertib 0.206 | [2] 0.01 | entospletinib 0.012

CTPS2 (UniProt Q9NRF8)
Chain of UniProt Q9NRF8 (Q9NRF8 whole entry, looked up): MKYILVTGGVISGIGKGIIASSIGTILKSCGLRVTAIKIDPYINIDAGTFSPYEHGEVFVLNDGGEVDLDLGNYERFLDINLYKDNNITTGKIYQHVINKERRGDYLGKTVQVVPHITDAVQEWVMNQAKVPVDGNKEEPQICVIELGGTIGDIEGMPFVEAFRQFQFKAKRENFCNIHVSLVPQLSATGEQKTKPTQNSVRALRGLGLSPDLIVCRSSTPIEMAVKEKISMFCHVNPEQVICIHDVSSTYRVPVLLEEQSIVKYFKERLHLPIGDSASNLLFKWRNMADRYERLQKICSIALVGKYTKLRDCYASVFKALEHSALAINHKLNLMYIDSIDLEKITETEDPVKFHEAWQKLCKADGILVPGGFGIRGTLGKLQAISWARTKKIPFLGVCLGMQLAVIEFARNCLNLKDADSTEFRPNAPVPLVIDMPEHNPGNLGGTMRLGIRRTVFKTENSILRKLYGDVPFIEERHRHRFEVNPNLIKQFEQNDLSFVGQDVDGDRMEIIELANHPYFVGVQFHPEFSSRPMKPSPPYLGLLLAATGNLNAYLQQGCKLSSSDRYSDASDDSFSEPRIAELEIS
inactive: [1] 0.006 | silmitasertib 0.007 | [2] -0.034 | entospletinib 0.019
active: vorinostat 0.327

DLG3 isoform 2 (UniProt Q92796)
inactive: [1] 0.067 | vorinostat -0.023 | silmitasertib -0.025 | [2] -0.036 | entospletinib -0.007

CRABP2 (UniProt P29373)
inactive: [1] 0.169 | vorinostat 0.18 | silmitasertib -0.05 | [2] 0.007 | entospletinib -0.209
